Our source for the outcome values is PubChem BioAssay.

Measured potencies and affinities stand elsewhere. Active and inactive are the calls of the source.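 The calls were made as follows: active = every replicate test run called active, with the signal dropping as expected and potency within twice the top valid dose; inconclusive = test runs disagree, or a flat partial drop or poor fit; inactive = every test run inactive, or effect opposite to expected.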

The nature of the assay: PAX8 transcriptional activity inhibition in RMG-I – RMG-I cells, luciferase, cherry-pick, dose response (AID 687027). Conditions: RMG-I TPO-Luc reporter, SteadyGlo luminescence, 24 h; series mostly up to 35 µM.
Regarding `CCCCn1c(O)c(N=NC(=O)Cn2c(C(F)(F)F)nc3ccccc32)c2ccccc21`, the result was inactive. On to `COc1cc(OC)cc(C(=O)NCC(=O)OCC(=O)c2cc(C)n(Cc3ccco3)c2C)c1`, for which the compound was called inactive. With `C[C@@H]1CN([C@@H](C)CO)C(=O)Cc2cc(NS(=O)(=O)c3ccc(Cl)cc3)ccc2O[C@H]1CN(C)Cc1ccc(C(F)(F)F)cc1`, the call was inactive. Under `O=C(NCc1ccco1)C1CCCN(S(=O)(=O)c2ccc(Br)cc2)C1` (stereo not drawn) stands “inactive”.

Take `CC1CN(CC(O)COC(c2ccccc2)c2ccccc2)CC(C)O1` (stereo not drawn): the call was inactive. Regarding `Cc1cc(Nc2ccc3c(c2)OCCO3)c2ccccc2n1`, the result was inactive. For `CNC[C@H]1Oc2ccc(NC(=O)NC(C)C)cc2CC(=O)N([C@@H](C)CO)C[C@@H]1C`, the compound was called inactive. Under `Cc1nnc(N/N=C/c2cc(C)n(-c3ccc(F)cc3)c2C)n1N` stands “inactive”; under `CCCNC(=O)COc1nc2ccccc2nc1N1CCOCC1`, “inactive”; under `CCOc1ccc(-n2c(=S)sc3c(=O)[nH]c(SCC(=O)NCC4CCCO4)nc32)cc1` (stereo not drawn), “inactive”. The entry for `COc1cccc(S(=O)(=O)NCC(=O)Nc2ccc(C(C)(C)C)cc2)c1` is “inactive”; for `Cc1ccc(S(=O)(=O)Nc2ccc3c(c2)C(=O)N([C@@H](C)CO)C[C@@H](C)[C@@H](CN(C)C)OCCCC[C@H](C)O3)cc1` it is “inactive”; for `CNC[C@@H]1Oc2ccc(NC(=O)NC(C)C)cc2CC(=O)N([C@@H](C)CO)C[C@@H]1C` it is “inactive”. Under `Cc1cc(CN(C)C(=O)c2cc(COc3ccc4ncccc4c3)on2)on1` stands “inactive”; under `O=S(=O)(NCC1CCCO1)c1cnc(Cl)c(Br)c1` (stereo not drawn), “inactive”; under `COc1ccc(C(=O)NC(=S)NNC(=O)c2c(-c3ccccc3)noc2C)cc1`, “inactive”. On to `CCOc1ccc2nc(N/C(N)=N/C(=S)Nc3ccc(C)c(C)c3)nc(C)c2c1`, for which the compound was called inactive. The entry for `CCSc1cc(N2CCOCC2)nc(-c2ccc(Cl)cc2)n1` is “inactive”; for `COc1ccccc1CNC(=O)c1ccc2nc3[nH]c4ccccc4c3nc2c1` it is “inactive”. The entry for `O=C(CCC(=O)c1ccccc1)NCCc1c[nH]c2ccccc12` is “inactive”; for `COc1cccc(CC(=O)Nc2nc3c(s2)C(=O)CC(C)(C)C3)c1` it is “inactive”. The entry for `COc1ccc2c(COC(=O)CNC(=O)C34CC5CC(CC(C5)C3)C4)cc(=O)oc2c1` is “inactive”.

Regarding `C[C@@H]1CN([C@@H](C)CO)S(=O)(=O)c2ccc(C#Cc3ccncc3)cc2O[C@@H]1CN(C)C(=O)C1CCCCC1`, the result was inactive.
